Results taken from PubChem BioAssay (Tox21).
Records with an inconclusive call do not appear. Calls of active or inactive are those of the source. Unless noted, the call rests on the fitted dose curve; in most records, active means well fitted curve in the direction sought with a large enough effect in the repeat runs; inconclusive means weak or mixed curves; inactive means no such curve, though single readings can be large; an effect the other way counts as inactive or inconclusive.

Assays:
[1] = qHTS RealTime-Glo MT Cell Viability Assay in HepG2 cells - 24 hour (AID 1224867); further: nearly all actives have a fitted effect of over 50% in size
How it was run: (§1)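 Real-time, nonlytic viability: 600 HepG2 cells/well mixed with NanoLuc enzyme plus prosubstrate; 5 h settle, compound (DMSO) added by pintool; luminescence monitored over 40 h at 37 C.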

[2] = qHTS RealTime-Glo MT Cell Viability Assay in HEK293 cells - 32 hour (AID 1224868); further: top concentration of the series differs between compounds; nearly all actives have a fitted effect of over 50% in size
How it was run: (§2)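 Cells + reagent dispensed (600 cells/well, HEK293) → 5 h at 37 C/5% CO2 → 23 nL compound in DMSO pinned → 40 h at 37 C → luminescence read at 0, 8, 16, 24, 32, 40 h.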

[3] = A CellTox Green Cytotoxicity Assay to monitor cytotoxicity in HEK293 cells - 0 hour (AID 1224869); further: nearly all actives have a fitted effect of over 50% in size
How it was run: (§3)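 Cells (HEK293, 600/well) and dye reagent are dispensed together. After 5 h at 37 C, 23 nL compound is pinned in. Plates stay at 37 C for 40 h with fluorescence read at 0h, 8h, 16h, 24h, 32h and 40h.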

[4] = qHTS RealTime-Glo MT Cell Viability Assay in HepG2 cells - 40 hour (AID 1224870); further: nearly all actives have a fitted effect of over 50% in size
How it was run: (§4)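 HepG2 cells mixed with RealTime-Glo MT reagents (NanoLuc plus cell-permeant prosubstrate) were seeded at 600 cells/well, incubated 5 h at 37 C/5% CO2, then pinned with compounds in DMSO; nonlytic luminescence tracked viability during 40 h treatment.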

[5] = A CellTox Green Cytotoxicity Assay to monitor cytotoxicity in HEK293 cells - 40 hour (AID 1224871); further: nearly all actives have a fitted effect of over 45% in size
How it was run: as §3

[6] = qHTS RealTime-Glo MT Cell Viability Assay in HEK293 cells - 16 hour (AID 1224872)
How it was run: as §2

[7] = qHTS RealTime-Glo MT Cell Viability Assay in HepG2 cells - 8 hour (AID 1224873); further: nearly all actives have a fitted effect of over 55% in size
How it was run: as §4

[8] = qHTS RealTime-Glo MT Cell Viability Assay in HEK293 cells - 40 hour (AID 1224874); conditions: RealTime-Glo luminescence; max response: active compounds read low; further: nearly all actives have a fitted effect of over 50% in size
How it was run: (§5)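 Real-time viability in HEK293: signal arises when living cells convert a prosubstrate for NanoLuc in the medium, so luminescence tracks viable cell number. Compound (23 nL, DMSO) added 5 h post-seeding; kinetic reads at 0–40 h, 37 C.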

[9] = A CellTox Green Cytotoxicity Assay to monitor cytotoxicity in HEK293 cells - 24 hour (AID 1224875); further: series mostly up to about 77 µM; nearly all actives have a fitted effect of over 45% in size
How it was run: as §3

[10] = A CellTox Green Cytotoxicity Assay to monitor cytotoxicity in HepG2 cells - 16 hour (AID 1224876); further: nearly all actives have a fitted effect of over 45% in size
How it was run: (§6)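 Cells and non-lytic dye reagent are dispensed together (600 HepG2 cells/well) and incubated 5 h before DMSO compound transfer. Kinetic fluorescence is then recorded in the same wells during 40 h at 37 C.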

[11] = qHTS RealTime-Glo MT Cell Viability Assay in HepG2 cells - 32 hour (AID 1224877); further: nearly all actives have a fitted effect of over 55% in size
How it was run: as §1

[12] = A CellTox Green Cytotoxicity Assay to monitor cytotoxicity in HepG2 cells - 24 hour (AID 1224878); further: nearly all actives have a fitted effect of over 45% in size
How it was run: as §6

[13] = A CellTox Green Cytotoxicity Assay to monitor cytotoxicity in HepG2 cells - 40 hour (AID 1224879); further: nearly all actives have a fitted effect of over 40% in size
How it was run: as §6

[14] = qHTS RealTime-Glo MT Cell Viability Assay in HEK293 cells - 0 hour (AID 1224880)
How it was run: as §5

[15] = A CellTox Green Cytotoxicity Assay to monitor cytotoxicity in HEK293 cells - 32 hour (AID 1224881); further: nearly all actives have a fitted effect of over 40% in size
How it was run: as §3

[16] = A CellTox Green Cytotoxicity Assay to monitor cytotoxicity in HepG2 cells - 0 hour (AID 1224882); further: nearly all actives have a fitted effect of over 35% in size
How it was run: as §6

[17] = A CellTox Green Cytotoxicity Assay to monitor cytotoxicity in HepG2 cells - 32 hour (AID 1224883); further: nearly all actives have a fitted effect of over 50% in size
How it was run: as §6

[18] = A CellTox Green Cytotoxicity Assay to monitor cytotoxicity in HEK293 cells - 8 hour (AID 1224884); further: nearly all actives have a fitted effect of over 35% in size
How it was run: as §3

[19] = qHTS RealTime-Glo MT Cell Viability Assay in HepG2 cells - 16 hour (AID 1224885); further: nearly all actives have a fitted effect of over 50% in size
How it was run: as §1

[20] = qHTS assay to identify small molecule agonists of the estrogen related receptor (ERR) signaling pathway from Tox21 library (AID 1224849; calls by dose curve; further: nearly all actives have a fitted effect of over 15% in size)
How it was run: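 Cells carrying the ERR reporter were plated and allowed to settle for 6 h, exposed to library compounds for 18 h at 37 C, then lysed with ONE-Glo and luminescence measured.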
On the % scale 0 is the no-effect control and ±100 the full control effect.

CO[Si](CCCCl)(OC)OC
inactive: outcome [1] | Potency [2] | Potency [3] | outcome [4] | Potency [5] | Potency [6] | outcome [7] | max response [8] 28.4% | Potency [9] | Potency [10] | outcome [11] | Potency [12] | Potency [13] | outcome [14] | Potency [15] | Potency [16] | Potency [17] | Potency [18] | outcome [19]

CCCCCC(=O)OCC
inactive: outcome [1] | Potency [2] | Potency [3] | outcome [4] | Potency [5] | Potency [6] | outcome [7] | max response [8] 5.39% | Potency [9] | Potency [10] | outcome [11] | Potency [12] | Potency [13] | outcome [14] | Potency [15] | Potency [16] | Potency [17] | Potency [18] | outcome [19]

Oc1ccccc1Cc1ccccc1O
inactive: outcome [20] | Potency [3] | outcome [4] | Potency [5] | outcome [7] | Potency [9] | Potency [10] | outcome [11] | outcome [14] | Potency [15] | Potency [16] | outcome [19]

CC(C)COC(=O)CCCCC(=O)OCC(C)C
inactive: outcome [1] | Potency [2] | Potency [3] | outcome [4] | Potency [5] | Potency [6] | outcome [7] | max response [8] -8.63% | Potency [9] | Potency [10] | outcome [11] | Potency [12] | Potency [13] | outcome [14] | Potency [15] | Potency [16] | Potency [17] | Potency [18] | outcome [19]

CC(=O)c1ccc(OCC(=O)N2CCCCC2)cc1
inactive: outcome [1] | Potency [2] | Potency [3] | Potency [5] | Potency [6] | outcome [7] | max response [8] 1.3% | Potency [9] | Potency [10] | outcome [11] | Potency [12] | Potency [13] | outcome [14] | Potency [15] | Potency [16] | Potency [17] | outcome [19]

CCC(C)N (stereo unspecified)
inactive: outcome [1] | Potency [2] | Potency [3] | outcome [4] | Potency [5] | Potency [6] | outcome [7] | max response [8] -5.31% | Potency [10] | outcome [11] | Potency [12] | Potency [13] | outcome [14] | Potency [15] | Potency [16] | Potency [17] | Potency [18] | outcome [19]

Cc1cccc(C(=O)O)c1[N+](=O)[O-]
inactive: outcome [1] | Potency [2] | Potency [3] | Potency [5] | Potency [6] | outcome [7] | max response [8] 0.185% | Potency [9] | Potency [10] | outcome [11] | Potency [12] | Potency [13] | outcome [14] | Potency [15] | Potency [16] | Potency [17] | outcome [19]

CCN(CC)C(=O)C1CN2CCc3cc(OC)c(OC)cc3C2CC1OC(C)=O (stereo unspecified)
inactive: outcome [1] | Potency [2] | Potency [3] | outcome [4] | Potency [5] | Potency [6] | outcome [7] | max response [8] -4.78% | Potency [9] | Potency [10] | outcome [11] | Potency [12] | Potency [13] | outcome [14] | Potency [15] | Potency [16] | Potency [17] | outcome [19]

CC(=O)OC(C)c1ccccc1 (stereo unspecified)
inactive: outcome [1] | Potency [2] | Potency [3] | outcome [4] | Potency [5] | Potency [6] | outcome [7] | max response [8] 0.769% | Potency [9] | Potency [10] | outcome [11] | Potency [12] | Potency [13] | outcome [14] | Potency [15] | Potency [17] | Potency [18] | outcome [19]

C=C(C)C(=O)OC1CC(C)CC(C)(C)C1 (stereo unspecified)
inactive: outcome [1] | Potency [2] | Potency [3] | outcome [4] | Potency [5] | Potency [6] | outcome [7] | max response [8] 3.29% | Potency [9] | outcome [11] | Potency [12] | outcome [14] | Potency [15] | Potency [16] | Potency [18] | outcome [19]

CC(=O)N(CC(O)CO)c1c(I)c(C(=O)NCC(O)CO)c(I)c(C(=O)NCC(O)CO)c1I (stereo unspecified)
inactive: outcome [1] | Potency [2] | Potency [3] | outcome [4] | Potency [5] | Potency [6] | outcome [7] | max response [8] 6.97% | Potency [9] | Potency [10] | outcome [11] | Potency [12] | Potency [13] | outcome [14] | Potency [15] | Potency [17] | Potency [18] | outcome [19]
